High-throughput results: PubChem BioAssay, National Center for Advancing Translational Sciences (NCATS)
L3MBTL1 block = L3MBTL1 (human) inhibition | Q9Y468 | AlphaScreen L3MBTL1–H3K9me1 peptide binding | Potency, µM (series often up to 57.1 µM), without a hit: at the highest dose activity, negative = inhibition, actives largely listed as inhibitors | hit rate 0.66% among 230,000 | AID 485360; note: % is set by controls: 0 for no effect and ±100 for the full control effect; nearly all actives have a fitted effect of over 60% in size
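Read-out is AlphaScreen signal from streptavidin donor and nickel chelate acceptor beads (10 ug/mL final each) bridging L3MBTL1 (50 nM) and biotinylated K9-monomethylated H3(1-15) peptide (75 nM), after 30 min compound exposure at room temperature.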
HP1b chromo inh = blocks HP1-beta chromodomain binding to methylated histone tails. AlphaScreen HP1-beta / biotin-H3K9me3 peptide binding. hit rate 0.56% among 390,000. Potency, µM (highest dose often 114 µM), without a hit: at the top dose activity change, negative = inhibition, most hits filed as inhibitors. P83916. AID 540317; note: nearly all actives have a fitted effect of over 70% in size
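AlphaScreen: HP1-beta (50 nM) preformed 30 min with biotin-H3(1-18)K9me3 peptide (50 nM) in PBS pH 7.4, 0.01% Tween-20. Compound added for 30 min at RT, then streptavidin donor/nickel chelate acceptor beads (10 ug/mL) for 30 min.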
GLS inh = glutaminase GLS (human) inhibition | O94925 | GLS enzymatic activity, qHTS titration | Potency, µM (titrated, usually from 45.5 µM), inactives show at the highest dose activity change, negative = inhibition, actives largely listed as inhibitors | hit rate 0.21% among 410,000; note: % is set by controls: 0 for no effect and ±100 for the full control effect
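hKGA; 45 mM KH2PO4 pH 8.2 + 0.02% Tween-20; cpd via pin tool; 1 mM Gln soln; GluOx/HRP/Amplex Red; RT 30 min; fluor. t0 & final.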
BAZ2B block = BAZ2B (human) inhibition; Q9UIF8; AlphaScreen BAZ2B-H3K14Ac peptide displacement; Potency, µM (highest dose often 114 µM), for the others: top-dose activity change, negative = inhibition, hits mostly inhibitors; hit rate 4.4% among 360,000; AID 504333; note: % is set by controls: 0 for no effect and ±100 for the full control effect; nearly all actives have a fitted effect of over 60% in size
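AlphaScreen displacement of biotin-H3(5-23)K14Ac peptide (50 nM final) from BAZ2B (50 nM final) in PBS pH 7.4, 0.01% Tween-20; complex preformed 30 min RT, then compounds (top 110 uM) 30 min RT, beads 20 min dark.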
G9a inh = inhibitors of human histone lysine methyltransferase G9a. Q96KQ7. G9a H3K9 monomethylation, AlphaScreen, 2 h. Potency, µM (highest dose often 102 µM), for the others: at the highest dose activity, negative = inhibition, most hits filed as inhibitors. hit rate 8.8% among 350,000; note: % is set by controls: 0 for no effect and ±100 for the full control effect; nearly all actives have a fitted effect of over 75% in size
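Readings reflect AlphaScreen signal from monomethyl-H3K9 antibody detection. HMT at 20 nM; substrate b-H3K9 500 nM; cofactor SAM 20 uM; 2 h RT reaction; compounds tested as titrations in qHTS with 15 min preincubation.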
JMJD2A Tudor = blocks the human JMJD2A Tudor domain | O75164 | AlphaScreen JMJD2A-Tudor / H3K4me3 peptide binding | Potency, µM (highest dose often 114 µM), inactives show top-dose activity change, negative = inhibition, hits mostly inhibitors | hit rate 4.4% among 390,000 | AID 504339; note: % is set by controls: 0 for no effect and ±100 for the full control effect; nearly all actives have a fitted effect of over 50% in size
The depositor's hits bear a star; ? = inconclusive; nt = not tested or not shown; [ ] = remark or other dose. This is a sample that favours compounds with a hit; in the whole collection about 10% have one here. Calls come from the whole dose curve; as a rule, active = well fitted curve in the direction sought with a large enough effect; inconclusive = small, poorly fitted or top-dose-only effect, or another doubt; inactive = no such curve, though single readings can be large; an effect the other way counts as inactive or inconclusive. Potency is the fitted concentration of half-maximal effect.

SMILES | L3MBTL1 block | HP1b chromo inh | GLS inh | BAZ2B block | G9a inh | JMJD2A Tudor
COc1cc(OC)cc(C(=O)N2CCN(C3CCN(Cc4ccccc4)CC3)CC2)c1 | nt | ? | 1% | 14µM* | 2.5µM* | 1.1µM*
O=C(O)c1ccc(/C=N\Nc2ccc(S(=O)(=O)N3CCOCC3)cc2[N+](=O)[O-])cc1 | -1% | -1% | 1% | ? | 50µM* | ?
Cc1nc(N2CCCC2)c2c(C(=O)N3CCN(c4cccc(C)c4C)CC3)c(C)oc2n1 | nt | 0% | -5% | -1%[57.1 µM] | -31%[59 µM] | -28%
COC(=O)/C=c1\sc2ncnn2c1=O | 6% | ? | -12% | 11% | 3.2µM* | 20µM*
COc1cc(C(=O)N2C(=O)CCC2=O)cc(OC)c1OC | -1% | 64% | -26% | ? | 35µM* | -13%
Cc1ccccc1/C=N/n1c(C2CCCCC2)n[nH]c1=S | nt | 29% | ? | -1% | 13µM* | -23%
CCOC(=O)N1CCN(Cc2ccc3ccccc3c2)CC1 | -5% | ? | -6% | ? | nt | 25µM*
O=C(COC(=O)c1cncc(Br)c1)Nc1ccc(N2CCCCC2)cc1 | -10% | 4% | 23% | ? | ? | ?
O=C(c1c(F)cccc1F)N(Cc1ccccn1)C1CC1 | nt | 17% | -4% | 79µM* | ? | -3%[11.4 µM]
c1n[nH]c(NC2=NCCC2)n1 | ? | 74% | -1% | 14µM* | 1% | 45µM*
O=C(CSc1nc(-c2ccc(F)cc2)cs1)NC(=O)NCc1ccco1 | -25% | 4% | -13% | 50µM* | -16%[59 µM] | ?
Cc1ccc(NC(=O)N2CCN3CCCCC3C2)cc1C (configuration not stated) | nt | 32% | 4% | -10% | 0%[59 µM] | 6%
CN1C(=O)c2ccccc2Sc2ccc(NC(=O)COc3ccc(F)cc3)cc21 | nt | 2% | 1% | -16% | 5%[59 µM] | -28%
Cn1cc(CC(=O)NCCCN2CCOCC2)c2ccccc21 | nt | 19% | 2% | nt | ? | -13%
Nc1nc(CN2CCN(c3ccccc3)CC2)nc(N2CCCc3ccccc32)n1 | -26% | -6% | 13% | ? | 50µM* | 50µM*
O=C(/C=C/c1ccco1)Nc1nc(-c2ccc(F)c(F)c2)cs1 | 8% | 16% | -8% | -4% | nt | -5%
COc1ccc(OC)c(CCNC(=O)c2nn(C)c3c2CSc2ccccc2-3)c1 | nt | 13% | 0% | 1% | -33%[59 µM] | -6%
Cc1ccc(C(=O)N/N=C\c2ccc(-c3ccc([N+](=O)[O-])cc3)o2)cn1 | 5% | 18% | -7% | -9% | nt | -9%
O=C(NCc1ccccc1Cl)c1cnc2sc(N3CCCCC3)nn2c1=O | nt | -15% | 3% | 3% | -2%[59 µM] | -14%
COc1ccc(-n2nc(C(=O)Nc3ccc(Cl)cn3)c3c4ccccc4n(C)c3c2=O)cc1Cl | nt | 16% | 16% | nt | -8%[59 µM] | -6%
NC(=O)c1ccccc1NC(=O)CSC1=NCCS1 | nt | 55% | 2% | -18% | 50µM* | -2%
Cc1ccc(CN(C(=O)COc2ccc(Cl)c(C)c2)c2ccccn2)o1 | nt | 25% | 6% | -1% | 1%[59 µM] | -3%
COc1ccc(C2/C(=C(\O)c3cc(C)ccc3C)C(=O)C(=O)N2CCN(C)C)cc1OC (configuration not stated) | -1% | 29% | 13% | -23% | -39%[12.7 µM] | 7%
